# Measured values published in the supplement of paper PMC10849652.
# Targets with a hit are over-represented here; the source holds about 7,900 in all. About 0.6% of all pairs of compound and target were hits. Unmarked numbers belong to inactive results.
# Columns and labels:
# Assay in all cases: log2 fold change, soluble protein after heating vs DMSO (PISA); higher = thermal stabilisation; K562 cells, 10 uM, 30 min; active = over 0.2 and 3.5 SD of the protein, either way, in both replicates (recomputed)
# erlotinib = compound: C#Cc1cccc(Nc2ncnc3cc(OCCOC)c(OCCOC)cc23)c1 [erlotinib]
# Summary of the method: (§1)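 Values are thermal stability changes relative to control samples and are taken from duplicates. They are stated as log2 fold changes. Before quantification by TMTpro 16plex LC-MS/MS with equalised channel sums, K562 cells at 2×10^6 cells/mL were treated with 10 μM compound for 30 min, heated in aliquots for 3 min across 48°C-58°C, pooled, extracted in PBS with 0.5% NP-40 at 4°C, and centrifuged at 21,000xg for 90 min to give the soluble supernatant.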
# [1] = compound: C/C(=N\NC(=O)C1=CC(=CC=C1)S(=O)(=O)N2CCOCC2)/C3=C(C=CC(=C3)Cl)O
# Summary of the method: as §1
# [2] = compound: C1=CC(=C(C=C1Cl)C2=NC3=NC=CN=C3C(=N2)NC4=CC=NC=C4)F
# Summary of the method: as §1
# [3] = compound: C1=CC(=CC=C1C2=NC3=C(N2)C=C(C=C3)C(=O)N)OC4=CC=C(C=C4)Cl
# Summary of the method: as §1
# [4] = compound: C1=CC2=C(C=CC(=C2)/C=C\3/C(=O)NC(=NCC4=CC=CS4)S3)N=C1
# Summary of the method: as §1
# [5] = compound: C1=CC2=NC=CN=C2C=C1/C=C/3\C(=O)NC(=O)S3
# Summary of the method: as §1
# [6] = compound: C1=CC=C(C=C1)C2=NC(=C(N2)C3=CC=NC=C3)C4=CC(=C(C=C4)Cl)O
# Summary of the method: as §1
# [7] = compound: C1=CC=C2C(=C1)C3=NNC4=CC=CC(=C43)C2=O
# Summary of the method: as §1
# [8] = compound: C1CCN(C1)C(=O)NC2=CC=CC(=C2)NC3=NC=C(C(=N3)NCCC4=CN=CN4)Br
# Summary of the method: as §1
# [9] = compound: C1CN(CCC1(CC2=CC=C(C=C2)Cl)N)C3=NC=NC4=C3C=CN4
# Summary of the method: as §1
# IRAK-1-4 Inhibitor I = compound: C1COCCN1CCN2C3=CC=CC=C3N=C2NC(=O)C4=CC(=CC=C4)[N+](=O)[O-] [IRAK-1-4 Inhibitor I]
# Summary of the method: as §1
# ibrutinib = compound: C=CC(=O)N1CCC[C@@H](n2nc(-c3ccc(Oc4ccccc4)cc3)c3c(N)ncnc32)C1 [ibrutinib]
# Summary of the method: as §1
# [10] = compound: CC(=O)c1cnc2ccc(-c3cc(Cl)c(O)c(Cl)c3)nc2c1N[C@H]1CC[C@H](CN(C)C)CC1
# Summary of the method: as §1
# ralimetinib = compound: CC(C)(C)Cn1c(N)nc2ccc(-c3[nH]c(C(C)(C)C)nc3-c3ccc(F)cc3)nc21 [ralimetinib]
# Summary of the method: as §1
# [11] = compound: CC(C)(O)CC(=O)NCCn1ccc2ncnc(Nc3ccc(Oc4cccc(C(F)(F)F)c4)c(Cl)c3)c21
# Summary of the method: as §1
# [12] = compound: CC(C)C1=C2N=C(C=C(N2N=C1)NCC3=CC=CC=C3)NCCCCCCN
# Summary of the method: as §1
# [13] = compound: CC(C)C[C@@H](C=O)NC(=O)[C@H](CC(C)C)NC(=O)[C@H](CC(C)C)NC(=O)OCc1ccccc1
# Summary of the method: as §1
# pinometostat = compound: CC(C)N(C[C@H]1O[C@@H](n2cnc3c(N)ncnc32)[C@H](O)[C@@H]1O)[C@H]1C[C@@H](CCc2nc3cc(C(C)(C)C)ccc3[nH]2)C1 [pinometostat]
# Summary of the method: as §1
# [14] = compound: CC1=C(C(CC(=O)N1)C2=CC=C(C=C2)C(F)(F)F)C(=O)NC3=C(C=C4C(=C3)C=NN4)F
# Summary of the method: as §1
# [15] = compound: CC1=C(C2=C(C=C1)C(=O)C3=CC=CC=C3N2CCCN)C
# Summary of the method: as §1
# UniProt P14635, sequence (P14635 whole entry, looked up): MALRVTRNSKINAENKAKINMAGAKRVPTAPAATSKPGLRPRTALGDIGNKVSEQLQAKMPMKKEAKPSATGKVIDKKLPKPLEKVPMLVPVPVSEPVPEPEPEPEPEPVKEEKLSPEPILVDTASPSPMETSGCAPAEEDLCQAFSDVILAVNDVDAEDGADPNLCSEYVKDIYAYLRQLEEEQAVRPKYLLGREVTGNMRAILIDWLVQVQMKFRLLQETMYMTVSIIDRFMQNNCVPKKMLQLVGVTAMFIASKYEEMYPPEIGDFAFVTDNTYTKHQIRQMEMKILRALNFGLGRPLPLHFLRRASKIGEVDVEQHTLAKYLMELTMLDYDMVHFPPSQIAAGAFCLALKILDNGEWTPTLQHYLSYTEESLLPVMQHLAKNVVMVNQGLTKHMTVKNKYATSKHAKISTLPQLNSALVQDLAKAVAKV
# UniProt P19397, sequence (P19397 whole entry, looked up): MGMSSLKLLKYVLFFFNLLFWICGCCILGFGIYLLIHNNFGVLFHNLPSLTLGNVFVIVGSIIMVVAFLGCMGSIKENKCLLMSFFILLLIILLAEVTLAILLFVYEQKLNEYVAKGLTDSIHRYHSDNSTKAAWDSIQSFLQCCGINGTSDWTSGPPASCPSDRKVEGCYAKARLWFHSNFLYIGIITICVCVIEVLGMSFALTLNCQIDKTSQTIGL
# UniProt Q8N684, sequence (Q8N684 whole entry, looked up): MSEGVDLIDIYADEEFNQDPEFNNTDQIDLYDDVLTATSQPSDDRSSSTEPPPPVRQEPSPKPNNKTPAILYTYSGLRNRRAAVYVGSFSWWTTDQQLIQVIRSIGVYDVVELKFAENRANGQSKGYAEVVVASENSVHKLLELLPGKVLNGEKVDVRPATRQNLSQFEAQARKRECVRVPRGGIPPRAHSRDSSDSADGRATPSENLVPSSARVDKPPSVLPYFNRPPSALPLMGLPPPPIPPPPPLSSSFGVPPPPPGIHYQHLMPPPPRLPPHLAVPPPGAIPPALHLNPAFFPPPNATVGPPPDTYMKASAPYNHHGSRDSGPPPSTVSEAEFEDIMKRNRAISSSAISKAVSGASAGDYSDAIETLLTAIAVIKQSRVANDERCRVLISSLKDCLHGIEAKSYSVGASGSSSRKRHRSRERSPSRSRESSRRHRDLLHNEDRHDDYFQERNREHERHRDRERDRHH
# UniProt Q14839, sequence (Q14839 whole entry, looked up): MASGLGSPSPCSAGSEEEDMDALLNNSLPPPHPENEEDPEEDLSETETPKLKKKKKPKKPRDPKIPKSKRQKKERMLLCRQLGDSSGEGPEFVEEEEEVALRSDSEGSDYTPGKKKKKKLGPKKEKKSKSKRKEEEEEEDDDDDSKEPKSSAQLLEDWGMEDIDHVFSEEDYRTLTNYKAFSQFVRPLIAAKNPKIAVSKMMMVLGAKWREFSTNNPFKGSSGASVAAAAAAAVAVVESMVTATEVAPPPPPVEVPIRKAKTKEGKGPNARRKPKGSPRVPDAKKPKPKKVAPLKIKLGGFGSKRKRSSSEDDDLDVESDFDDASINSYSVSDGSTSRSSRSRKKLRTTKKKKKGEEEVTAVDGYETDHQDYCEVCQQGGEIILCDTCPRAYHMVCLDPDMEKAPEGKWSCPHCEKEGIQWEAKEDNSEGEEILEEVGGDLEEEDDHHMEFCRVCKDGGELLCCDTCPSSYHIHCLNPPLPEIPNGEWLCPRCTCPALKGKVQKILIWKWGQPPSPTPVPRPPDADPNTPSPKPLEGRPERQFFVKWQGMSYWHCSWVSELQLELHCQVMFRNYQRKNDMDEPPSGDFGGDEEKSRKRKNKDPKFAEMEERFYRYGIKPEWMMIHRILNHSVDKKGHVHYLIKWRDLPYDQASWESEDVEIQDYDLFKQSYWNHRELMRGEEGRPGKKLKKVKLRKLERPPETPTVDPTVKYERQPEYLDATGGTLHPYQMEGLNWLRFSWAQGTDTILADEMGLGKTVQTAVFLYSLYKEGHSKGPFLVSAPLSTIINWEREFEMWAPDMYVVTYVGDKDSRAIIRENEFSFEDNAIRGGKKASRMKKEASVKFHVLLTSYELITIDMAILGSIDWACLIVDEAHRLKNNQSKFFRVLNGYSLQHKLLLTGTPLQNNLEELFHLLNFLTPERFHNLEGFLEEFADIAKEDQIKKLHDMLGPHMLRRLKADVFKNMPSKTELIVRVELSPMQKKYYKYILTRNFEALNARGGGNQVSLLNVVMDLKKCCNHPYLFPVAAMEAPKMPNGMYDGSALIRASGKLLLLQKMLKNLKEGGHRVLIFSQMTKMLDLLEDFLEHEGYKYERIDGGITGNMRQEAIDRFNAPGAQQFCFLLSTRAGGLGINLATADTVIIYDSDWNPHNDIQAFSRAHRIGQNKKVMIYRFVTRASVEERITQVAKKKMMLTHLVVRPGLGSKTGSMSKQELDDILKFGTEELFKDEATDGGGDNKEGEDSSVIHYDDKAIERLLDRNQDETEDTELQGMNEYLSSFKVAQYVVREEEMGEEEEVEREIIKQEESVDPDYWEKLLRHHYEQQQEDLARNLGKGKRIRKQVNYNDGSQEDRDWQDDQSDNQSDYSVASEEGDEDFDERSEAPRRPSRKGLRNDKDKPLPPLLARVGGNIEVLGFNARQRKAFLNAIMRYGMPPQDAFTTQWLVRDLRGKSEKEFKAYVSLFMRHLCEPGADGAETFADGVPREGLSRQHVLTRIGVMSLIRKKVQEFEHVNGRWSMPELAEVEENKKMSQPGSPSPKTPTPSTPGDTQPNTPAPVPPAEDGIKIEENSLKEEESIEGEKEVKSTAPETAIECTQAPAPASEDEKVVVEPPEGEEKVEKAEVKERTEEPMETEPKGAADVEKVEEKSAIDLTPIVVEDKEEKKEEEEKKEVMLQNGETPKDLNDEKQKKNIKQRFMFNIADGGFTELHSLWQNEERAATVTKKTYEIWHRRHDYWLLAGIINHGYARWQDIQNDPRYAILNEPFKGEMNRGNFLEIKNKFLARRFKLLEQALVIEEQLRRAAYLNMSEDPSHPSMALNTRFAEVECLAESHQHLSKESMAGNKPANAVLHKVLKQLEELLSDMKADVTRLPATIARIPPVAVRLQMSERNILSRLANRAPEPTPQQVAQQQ
# UniProt Q96JB5, sequence (Q96JB5 whole entry, looked up): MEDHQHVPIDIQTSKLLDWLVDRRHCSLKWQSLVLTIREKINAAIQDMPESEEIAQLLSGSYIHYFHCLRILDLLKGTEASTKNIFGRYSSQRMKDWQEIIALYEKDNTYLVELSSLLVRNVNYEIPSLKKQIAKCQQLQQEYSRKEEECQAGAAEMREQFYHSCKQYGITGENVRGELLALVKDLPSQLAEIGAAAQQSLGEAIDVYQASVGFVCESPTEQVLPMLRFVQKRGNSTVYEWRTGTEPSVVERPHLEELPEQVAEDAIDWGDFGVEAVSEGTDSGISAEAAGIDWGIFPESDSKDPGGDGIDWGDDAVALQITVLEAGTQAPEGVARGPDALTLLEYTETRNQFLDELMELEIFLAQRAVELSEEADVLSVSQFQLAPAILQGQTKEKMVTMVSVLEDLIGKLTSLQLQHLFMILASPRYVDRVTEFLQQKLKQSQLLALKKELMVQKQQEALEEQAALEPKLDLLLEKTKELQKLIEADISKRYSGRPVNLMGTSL
# UniProt Q16630, sequence (Q16630 whole entry, looked up): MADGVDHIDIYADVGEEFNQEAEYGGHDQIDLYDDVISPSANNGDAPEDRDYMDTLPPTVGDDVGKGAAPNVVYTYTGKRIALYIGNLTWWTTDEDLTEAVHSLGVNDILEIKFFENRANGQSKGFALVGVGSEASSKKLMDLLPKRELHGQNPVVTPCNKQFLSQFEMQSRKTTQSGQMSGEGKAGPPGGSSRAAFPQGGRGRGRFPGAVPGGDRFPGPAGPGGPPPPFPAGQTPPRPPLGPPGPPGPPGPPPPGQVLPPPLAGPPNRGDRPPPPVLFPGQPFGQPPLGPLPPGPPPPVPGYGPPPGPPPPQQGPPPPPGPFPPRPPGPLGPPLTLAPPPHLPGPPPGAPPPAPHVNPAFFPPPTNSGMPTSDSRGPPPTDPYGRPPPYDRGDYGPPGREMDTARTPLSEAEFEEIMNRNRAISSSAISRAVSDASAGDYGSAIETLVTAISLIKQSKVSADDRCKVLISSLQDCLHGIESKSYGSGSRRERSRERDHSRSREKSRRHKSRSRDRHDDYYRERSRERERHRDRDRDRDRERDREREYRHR
# UniProt P20674, sequence (P20674 whole entry, looked up): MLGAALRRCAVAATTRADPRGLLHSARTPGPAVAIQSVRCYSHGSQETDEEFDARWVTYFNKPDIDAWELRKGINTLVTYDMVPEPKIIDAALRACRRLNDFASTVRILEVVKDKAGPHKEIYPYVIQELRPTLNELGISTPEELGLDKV
# UniProt Q13901, sequence (Q13901 whole entry, looked up): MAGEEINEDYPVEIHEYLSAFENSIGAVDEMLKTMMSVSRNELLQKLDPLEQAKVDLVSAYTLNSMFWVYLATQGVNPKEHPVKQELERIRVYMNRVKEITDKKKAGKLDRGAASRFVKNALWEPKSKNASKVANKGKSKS
# UniProt P67870, sequence (P67870 whole entry, looked up): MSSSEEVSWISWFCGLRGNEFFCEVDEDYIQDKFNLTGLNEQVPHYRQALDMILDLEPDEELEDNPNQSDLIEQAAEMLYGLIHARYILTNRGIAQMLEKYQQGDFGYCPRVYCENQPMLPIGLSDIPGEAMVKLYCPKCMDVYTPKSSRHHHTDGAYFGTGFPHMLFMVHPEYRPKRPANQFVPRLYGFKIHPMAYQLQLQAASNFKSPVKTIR
# UniProt Q8N4Q1, sequence (Q8N4Q1 whole entry, looked up): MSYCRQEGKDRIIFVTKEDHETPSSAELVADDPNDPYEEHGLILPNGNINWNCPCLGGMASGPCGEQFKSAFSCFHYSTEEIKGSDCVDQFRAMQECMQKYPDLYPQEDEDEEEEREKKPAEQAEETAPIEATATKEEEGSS
Target,log2 fold change (erlotinib),log2 fold change [1],log2 fold change [2],log2 fold change [3],log2 fold change [4],log2 fold change [5],log2 fold change [6],log2 fold change [7],log2 fold change [8],log2 fold change [9],log2 fold change (IRAK-1-4 Inhibitor I),log2 fold change (ibrutinib),log2 fold change [10],log2 fold change (ralimetinib),log2 fold change [11],log2 fold change [12],log2 fold change [13],log2 fold change (pinometostat),log2 fold change [14],log2 fold change [15]
COX5A (UniProt P20674),-0.005,-0.05,0.104,0.052,0.045,0.016,0.183,0.051,-0.026,-0.081,0.041,0.008,-0.09,-0.053,-0.103,0.058,-0.069,-0.042,0.041,0.122
CD53 (UniProt P19397),0.041,0.028,0.059,-0.006,0.064,0.01,-0.221,-0.086,-0.001,-0.007,0.097,0.033,-0.026,-0.24,-0.021,0.229,0.051,-0.014,-0.004,0.105
CPSF3 (UniProt Q9UKF6),0.006,0.104,0.028,0,-0.003,0.048,0,-0.022,-0.005,-0.011,-0.044,-0.04,0.026,-0.006,0.028,-0.052,0.035,0.036,-0.025,-0.013
CPSF7 isoform 3 (UniProt Q8N684),-0.035,0.054,-0.015,0.041,-0.001,0.005,0.01,-0.005,-0.035,-0.016,-0.037,0,-0.242 (active),0.003,-0.002,0.02,-0.045,-0.028,-0.016,0.236 (active)
CHD4 isoform 2 (UniProt Q14839),0.042,0.103,-0.011,-0.007,0.029,0.034,0.044,-0.08,-0.047,-0.1,-0.198,-0.106,-0.215,0.112,-0.067,-0.313 (active),0.045,0.07,0.013,-0.057
CHCHD4 isoform 2 (UniProt Q8N4Q1),-0.071,0.102,-0.045,-0.036,-0.067,0.012,-0.022,0.053,-0.678,0.177,0.056,0.003,0.096,-0.003,0.002,0.075,0.03,-0.024,-0.011,-0.18
CDK5RAP3 isoform 4 (UniProt Q96JB5),0.089,0.027,0.042,-0.017,0.01,0.023,0.033,0.041,-0.003,-0.068,-0.051,-0.068,-0.005,-0.015,-0.062,-0.056,-0.002,0.017,-0.031,0.009
CHKA (UniProt P35790),0.012,-0.008,0.036,-0.018,0.001,-0.119,0.069,-0.188,0.005,-0.021,-0.034,0,0.085,0.006,0.057,0.113,0.019,0.088,-0.061,0.079
COASY isoform 2 (UniProt Q13057),-0.022,0.1,0.042,-0.067,0.032,0.01,0.076,0.043,-0.011,0.092,0.039,0.004,-0.016,-0.032,-0.063,0.037,-0.02,0.005,-0.018,0.079
CCNB1 (UniProt P14635),0.012,0.013,0.03,0.044,0.013,0.006,-0.016,0.002,-0.011,-0.018,0.035,-0.024,-0.221 (active),-0.016,-0.005,-0.014,0.006,-0.018,-0.007,0.007
CSNK2B (UniProt P67870),-0.021,-0.024,-0.017,-0.007,0.123,0.324 (active),0.031,0.084,-0.031,-0.023,-0.003,-0.014,0.266 (active),-0.006,-0.021,-0.087,-0.003,0.044,0.022,0.096
C1D (UniProt Q13901),0.022,-0.078,-0.01,-0.011,-0.246,0.068,-0.071,-0.044,-0.019,-0.1,0.013,-0.041,-0.081,0.016,-0.047,0.072,0.055,-0.081,0.084,-0.004
CAMK2G isoform 6 (UniProt Q13555),-0.003,-0.096,-0.047,-0.098,0.054,0.009,0.055,0.08,-0.02,0.015,-0.008,0.004,0.181,0.118,0.039,-0.016,0.038,0.067,-0.075,0.063
CHEK1 (UniProt O14757),0.03,0.047,0.029,0.012,0.246,0,-0.026,-0.099,-0.303 (active),-0.089,-0.018,-0.014,0,-0.076,-0.055,0.003,0.056,0.018,0.017,-0.029
CPSF6 isoform 2 (UniProt Q16630),0.023,0.079,-0.072,0.122,-0.04,-0.026,-0.002,-0.016,-0.021,-0.135,-0.047,0,-0.599 (active),-0.017,0.02,-0.029,-0.053,0.004,-0.042,0.195
CHST11 (UniProt Q9NPF2),-0.061,0.082,0.046,-0.054,-0.118,0.007,0.161,0.057,0.002,-0.067,-0.002,-0.032,0.063,-0.406,0.057,-0.257,-0.17,0.084,-0.006,-0.058
